Compound activity deposited in PubChem by National Center for Advancing Translational Sciences (NCATS).
IL-1B inflam inh: blocks inflammasome-driven IL-1 beta release; THP-1 LPS/ATP IL-1B secretion, AlphaLISA, 16 h; stronger effect = lower value; activity change, % at 57.5 µM; 360,000 compounds, 4.7% hits; in the data active = activity change below about -50%; inconclusive = mostly about -30% to -49%; note: % is set by controls: 0 for no effect and ±100 for the full control effect
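THP-1 cells pretreated 1 hr with compounds (up to 57.5 uM final), then stimulated with LPS (250 ng/mL final) plus ATP (1.25 mM final); secreted IL-1B measured by AlphaLISA after 16 hr, decreased signal indicating inhibition.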
TDP1 cell CPT: DT40-hTDP1 cell growth loss with CPT. 420,000 compounds, 12% hits. chicken DT40 Tdp1-/-;hTDP1 cells + 20 nM CPT, ATP luminescence, 48 h. Potency, µM (top dose mostly 46.2 µM), for inactives: at the top dose activity change, negative = growth inhibition, most hits filed as inhibitors; note: potency is the fitted concentration of half-maximal effect; % is set by controls: 0 for no effect and ±100 for the full control effect; nearly all actives have a fitted effect of over 55% in size
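Cell growth measured by CellTiter-Glo luminescence after a minimum 48 h, 37 C compound exposure with 20 nM CPT in Tdp1-knockout DT40 cells stably expressing hTDP1, seeded 400/well; qHTS titration format.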
SW480 rerep: DNA re-replication induction in SW480 cells. SW480 DNA re-replication, Hoechst DNA content imaging, 48 h. Potency, µM (doses to about 46.1 µM), inactives show top-dose re-replication activation, usual class: activators. 340,000 compounds, 1.8% hits. AID 624297; note: potency is the fitted concentration of half-maximal effect; % of control where 0% means no effect; nearly all actives have a fitted effect of over 55% in size
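Hoechst fluorescence of nuclei (405 nm excitation, 500-530 nm emission) measured by plate-scanning imager after 48 hr compound exposure at 37 C; re-replication scored as increased number of nuclei with elevated intensity.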
Chronic BCR inh: inhibitors of chronic active B-cell receptor signaling; Potency, µM (highest dose often 46.1 µM), without a hit: at the highest dose activity change, negative = inhibition, usual class: inhibitors; ABC-DLBCL IkBa-CBG/CBR reporter, luminescence ratio, 4 h; AID 493014; 340,000 compounds, 0.05% hits; active = well fitted inhibition curve with a large enough effect in the signal ratio, with a control signal flat, not every such curve was filed as active; inconclusive = small, poorly fitted or top-dose-only effect, or effect the other way, or a change in a side signal; the % refers to the signal ratio;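 note: potency is the fitted concentration of half-maximal effect; plate controls were basal doxycycline-induced cells for no effect and cells given 10 µM MG132 for full effect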
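Concentration-response series (up to 46 uM) were applied to TMD8 dual-reporter cells for 4 h at 37C with doxycycline. Green/red ratio, after filter-overlap correction, defined %Activity; red signal alone was normalised to basal cells and zero luminescence.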
TDP1 cell noCPT: qHTS for Inhibitors of human tyrosyl-DNA phosphodiesterase 1 (TDP1): qHTS in cells in absence of CPT. 420,000 compounds, 15% hits. AID 686978, 2013. Potency, µM (top dose mostly 46.2 µM), for inactives: top-dose activity change, negative = growth inhibition, actives largely listed as inhibitors. DT40 Tdp1-/- hTDP1 cells, no CPT, ATP luminescence, 48 h; note: potency is the fitted concentration of half-maximal effect; % is set by controls: 0 for no effect and ±100 for the full control effect; nearly all actives have a fitted effect of over 55% in size
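No-CPT arm: Tdp1-/-;hTDP1 DT40 cells (400/well) plus compounds, incubated ≥48 hr at 37 °C. Readout CellTiter-Glo luminescence.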
MCF10A rerep: DNA re-replication induction in MCF 10a cells | MCF 10A DNA re-replication, Hoechst nuclear intensity, 48 h | Potency, µM (highest dose often 46.1 µM), for inactives: at the highest dose activity, positive = re-replication, hits mostly activators | 350,000 compounds, 2.9% hits; note: potency is the fitted concentration of half-maximal effect; % of control where 0% means no effect; nearly all actives have a fitted effect of over 50% in size
Active calls of the source: *; ? = inconclusive; . = no result shown. Most compounds without a hit are left out; they make up all but 19% or so of the library. Unless noted, calls come from the whole dose curve; as a rule, active = well fitted curve in the direction sought with a large enough effect; inconclusive = small, poorly fitted or top-dose-only effect, or another doubt; inactive = no such curve, though single readings can be large; an effect the other way counts as inactive or inconclusive.

SMILES	IL-1B inflam inh	TDP1 cell CPT	SW480 rerep	Chronic BCR inh	TDP1 cell noCPT	MCF10A rerep
CCc1ccc(-c2cc(C(=O)O)c3ccccc3n2)s1	26	-13%	?	1%	?	0%
Cc1coc2cc3oc(=O)c(CCC(=O)NCc4ccc(Cl)cc4)c(C)c3cc12	.	10µM*	.	.	26µM*	.
COc1ccc2c(CC(=O)NNC(=O)c3ccc(O)cc3)coc2c1	16	31%	4%	?	-14%	-35%
COc1ccc2c(CNCc3cccs3)c(C(=O)O)n(Cc3cccc(F)c3)c2c1	.	-8%	.	.	?	.
COc1ccc(O)c(CN2CCCC(N3CCN(c4ccc(F)cc4)CC3)C2)c1 (configuration not stated)	-3	?	-12%	4%	?	?
CC(C)(S)C(=O)N[C@@H](CS)C(=O)O	.	-5%	.	.	3%	.
CC(C)(C)NC(=O)C(c1ccco1)N(C(=O)Cn1nnc(-c2ccc(F)cc2)n1)c1ccccc1 (configuration not stated)	0	?	-1%	.	?	-7%
COCCn1c(=N)c(C(=O)NCCc2ccccc2)cc2c(=O)n3cccc(C)c3nc21	18	?	1.8µM*	.	?	?
CCCCC1=CC2=C(c3ccco3)C(=O)C(C)(OC(=O)c3ccc(OC)cc3)C(=O)C2=CN1CC(C)C (configuration not stated)	-4	3.3µM*	?	6%	5.2µM*	?
CN(C)/C=C(\C#N)C(=O)N/N=C/c1ccccc1	3	-7%	-8%	0%	-28%	-2%
CCOC(=O)c1ccc(CC(=O)c2ccc(O)cc2O)o1	0	?	2%	-20%	13µM*	0%
COc1ccc(OCc2cc(/C=N\NC(=O)c3ccccc3)ccc2OC)cc1	42	4.6µM*	15µM*	?	5.2µM*	8.2µM*
CCOc1ccc(CCNC(=O)c2ccc3c(=O)[nH]c4c(C(=O)NC(C)C)sc(=S)n4c3c2)cc1	9	23µM*	-7%	0%	13µM*	-1%
O=C(Nc1ccc(S(=O)(=O)N2CCCCC2c2cccnc2)cc1)c1ccccc1F (configuration not stated)	-8	?	2%	-1%	?	13%
Cc1cc(C)cc(SCc2noc(C(=O)NCc3ccccc3)c2C(=O)NCc2ccccc2)c1	25	?	-30%	-1%	?	4.6µM*
O=c1nc(Oc2ccccc2)nc2ncccn12	-8	?	.	.	?	.
Cc1c(C(=O)NCCO)[n+](=O)c2ccccc2n1[O-]	.	6%	-1%	.	-18%	0%
COc1ccc(NC(=O)CCC(=O)N2CCCC2)c([N+](=O)[O-])c1	-5	15%	1%	1%	14%	0%
COc1ccc(Nc2ncc(C(=O)N3CCN(c4ccc(F)cc4)CC3)c3ccccc23)cc1	-59*	23µM*	-4%	-4%	5.2µM*	13%
O=C(N/N=C\c1ccccc1O)c1ccccc1O	.	0.53µM*	.	.	0.53µM*	.
OCCN1CCN(C2CCC(c3ccc(F)cc3)c3ccc(F)cc32)CC1 (configuration not stated)	-76*	?	?	.	8.2µM*	21µM*
CC1CC(C)(C)CC2(C1)NC(=O)N(CC(=O)N1CCN(Cc3ccc(C#N)cc3)CC1)C2=O (configuration not stated)	0	8.2µM*	-2%	?	5.2µM*	10%
COc1ccc(/C=C/C(=O)N(CC(C)C)CC(C)C)cc1Br	?	16µM*	?	0%	16µM*	?
COc1ccc(-c2noc(CN(C)C(=O)c3ccoc3C)n2)cc1	6	?	-4%	6%	16µM*	?
Brc1csc(CN2CCc3nc(Nc4ccccc4)ncc3C2)c1	.	21µM*	.	.	23µM*	.
